Records with an inconclusive call do not appear. Entries that show only a call come without a potency. Active and inactive are the calls of the source. The call rests on the fitted dose curve; in most records, active means well fitted cell-killing curve with a large enough effect; inconclusive means small, poorly fitted or top-dose-only effect, or effect the other way; inactive means no such curve, though single readings can be large or run the other way.
test: Quantitative highthroughput screen to assess conditional lethalithy of SEM cells grown in Human Plasma-Like Medium with dialyzed fetal bovine serum (HPLM+ds) (AID 1963882); conditions: SEM B-ALL cells in HPLM+ds, CellTiter-Glo viability, 48 h; series mostly up to 45.8 µM; further: nearly all actives have a fitted effect of over 35% in size
Text: Assay Provider: Jason Cantor Ph.D.
Department of Biochemistry
University of Wisconsin-Madison, Madison, WI, USA
Chemical screening studies have identified drug sensitivities across hundreds of cancer cell lines but most putative therapeutics fail to translate. Discovery and development of drug candidates in models that more accurately reflect nutrient levels in human blood is a major challenge. Here we performed high-throughput screens in conventional versus Human Plasma-Like Medium (HPLM) to identify compounds that were "missed" when screening using the artificial culture condition. Sets of conditional anticancer compounds spanned phases of clinical development and included non-oncology drugs were assessed. […] We also traced conditional phenotypes for several chemotherapeutics to availability of HPLM-specific metabolites and confirmed others for compounds whose reported targets are encoded by nonessential genes. Our findings establish generalizable strategies for exploiting conditional lethality in HPLM to reveal therapeutic candidates and mechanisms of action in cancer cells.
Described herein are the results of each viability screens against three cell lines: NOMO1 (an acute myeloid leukemia cell line); P12-Ichikawa (a T-cell acute lymphoblastic leukemia); and SEM (a B-cell ALL). Each assay was screened using 3 different cell culture media: homemade human plasma-Like medium with 10% dialyzed fetal bovine serum (HPLM+ds); RPMI1640 with 10% untreated FBS and 5mM glucose (RPMI+s); and RPMI1640 with 10% dialyzed fetal bovine serum and 5 mM glucose (RPMI+ds).
PROTOCOL TABLE (as described by Inglese J, Shamu CE and Guy RK. 2007)
SEQUENCE No. (e.g., 1, 2, 3, etc.); […] (e.g., Cells, Incubation, Reagent, etc.); VALUE and DESCRIPTION.
1; Cells; 5 uL; white, solid bottom 1536-well Greiner assay plate.
2; Compounds; 23 nL; Kalypsis pin tool (Wako USA) equipped with a 1536-well pin head to transfer to the assay plates.
3; Incubation; 48 hours; 37C incubation.
4; Reagent; 3 uL; CellTiter Glo (Promega).
5; Incubation; 5 min, room temperature
6; Detection; Luminescence, Viewlux PerkinElmer.
NOTES (numbers refer to Sequence numbers above)
1. Briefly, 5 ul of cell reagent was dispensed using a Multidrop Combi Dispenser. The NOMO1 and SEM cells were plated at 500 cells/well and the P12-Ichikawa line at 1000 cells/well.
2. After seeding the cells, 23 nL of MIPE 4.1 library compounds (in DMSO) were added to each plate using a Kalypsys 1536 Pintool dispenser. Bortezomib at final concentration of […] and DMSO were added to each plate as positive and negative controls respectively. For each screen, MIPE 4.1 compounds were added over an eleven-point concentration range […] in 3-fold dilutions.
3. Each plate was covered with a stainless steel gasketed lid to prevent evaporation and incubated for 48 hour at 37C, 95% relative humidity, and 5% CO2.
4-5. Three microliter CellTilter-GloTM luminescent substrate mix (Promega) reagent was added to the assay plate and incubated at room temperature for 5 min.
6. The luminescence signal was measured using a ViewLux (PerkinElmer) multiplate reader with a 2 second exposure time per plate. Data for each compound were normalized as percent viability such that measurements for DMSO and the empty well controls in each plate were defined as 100% and 0%, respectively.
Potency means the concentration at half of the fitted maximal effect.

| SMILES | Potency |
| --- | --- |
| CCCC[N+]1(C)[C@H]2CC(OC(=O)[C@H](CO)c3ccccc3)C[C@H]1[C@H]1O[C@H]12 (stereo not given in full) | inactive |
| CNC(=O)c1ccc(N2C(=S)N(c3ccc(C#N)c(C(F)(F)F)c3)C(=O)C23CCC3)cc1F | inactive |
| C[C@]12CC[C@H](O)CC1=CC[C@H]1[C@H]3CCC(=O)[C@@]3(C)CC[C@@H]12 | inactive |
| CCCC(C)(COC(N)=O)COC(=O)NC(C)C (stereo not given) | inactive |
| CN(C)[C@@H]1C(=O)C(C(N)=O)=C(O)[C@@]2(O)C(=O)C3=C(O)c4c(O)cccc4[C@@](C)(O)[C@H]3C[C@@H]12 | inactive |
| CCOc1ccccc1-n1c(C(C)N2CCN(C(=O)COc3ccc(Cl)cc3)CC2)nc2ccccc2c1=O (stereo not given) | 1.05 µM (active) |
| CC(C)(C)[C@]1(O)C[C@@H]2OC(=O)C[C@@]23C(=O)O[C@@H]2OC(=O)[C@H](O)C213 (stereo not given in full) | inactive |
| C[C@@H]1[C@H](O)[C@@H](C)C=CC=CCCC=CC=CC=CC=C[C@H](O[C@H]2O[C@@H](C)[C@H](O)[C@@H](N)[C@@H]2O)CC2O[C@](O)(C[C@@H](O)[C@H](O)CC[C@@H](O)C[C@@H](O)C[C@@H](O)CC(=O)O[C@H]1C)C[C@H](O)[C@H]2C(=O)O | inactive |
| O=S(=O)(F)Cc1ccccc1 | inactive |
| CC(=O)OCC1=C(C(=O)O)N2C(=O)[C@@H](N)[C@@H]2SC1 | inactive |
| O=C(N[C@H]1CN2CCC1CC2)c1ccc(Cl)cc1 | inactive |
| CCN1C[C@]2(OC(=O)c3ccccc3NC(C)=O)CC[C@H](OC)[C@@]34[C@H]5CC6[C@@H](OC)C[C@](O)(C(C[C@@H]23)[C@@H]14)[C@@]5(O)[C@@H]6OC | inactive |
| COc1cccc2c1[C@]13CCN(CC4CC4)[C@H](C2)[C@]1(OC)CCC(=O)C3 | inactive |
| CC(C)(O)C(=O)Nc1ccc([N+](=O)[O-])c(C(F)(F)F)c1 | inactive |
| Oc1ccc2c3c1O[C@H]1c4[nH]c5c(c4C[C@@]4(O)[C@@H](C2)N(CC2CC2)CC[C@]314)C[C@@]1(O)[C@H]2Cc3ccc(O)c4c3[C@@]1(CCN2CC1CC1)[C@H]5O4 | inactive |
| COc1ccc(C(=O)c2c(C)n(CCN3CCOCC3)c3cc(I)ccc23)cc1 | 20.9 µM (active) |
| C[C@]12CCC(=O)C=C1CC[C@@H]1[C@H]3CC[C@](C)(O)[C@@]3(C)CC[C@@H]12 | inactive |
| CC=C(C)C(=O)N[C@@H](c1ccccc1)[C@@H](O)C(=O)O[C@H]1C[C@@]2(O)[C@@H](OC(=O)c3ccccc3)[C@@H]3[C@]4(OC(C)=O)CO[C@@H]4C[C@H](O)[C@@]3(C)C(=O)[C@H](OC(C)=O)C(=C1C)C2(C)C | inactive |
| CC(=Cc1csc(C)n1)[C@@H]1C[C@H]2O[C@@H]2CCC[C@H](C)[C@@H](O)[C@@H](C)C(=O)C(C)(C)[C@@H](O)CC(=O)O1 | inactive |
| CCc1c(C(=O)C(N)=O)c2c(OCC(=O)O)cccc2n1Cc1ccccc1 | inactive |

| SMILES | Potency |
| --- | --- |
| CC[C@@H]1[C@@H](C)O[C@@](O)([C@@H](C)[C@H](O)[C@H](C)[C@H]2OC(=O)C=CC=C[C@@H](C)[C@@H]([C@@H](C)[C@@H](O)[C@H](C)[C@@]3(O)C[C@H](O[C@H]4C[C@H](O)[C@H](O)[C@H](C)O4)[C@H](CC)[C@@H](C)O3)OC(=O)C=CC=C[C@@H]2C)C[C@H]1O[C@H]1C[C@H](O)[C@H](O)[C@H](C)O1 | 2.35 µM (active) |
| CC(=O)N(C)c1cccc(-c2ccnc3c(C(=O)c4cccs4)cnn23)c1 | inactive |
| CC(O)(CS(=O)(=O)c1ccc(F)cc1)C(=O)Nc1ccc(C#N)c(C(F)(F)F)c1 (stereo not given) | inactive |
| CCOC(=O)c1cncn1[C@H](C)c1ccccc1 | inactive |
| O=[N+]([O-])c1ncc[nH]1 | inactive |
| O=c1[nH]c2ccccc2n1CCCN1CCC(n2c(=O)[nH]c3cc(Cl)ccc32)CC1 | inactive |
| CCC1(c2ccc(N)cc2)CCC(=O)NC1=O (stereo not given) | inactive |
| CN1C(=O)COc2c(C(=O)NC3CN4CCC3CC4)cc(Cl)cc21 (stereo not given) | inactive |
| O=P1(NCCCl)OCCCN1CCCl (stereo not given) | 18.7 µM (active) |
| CN1C(=O)CCS(=O)(=O)C1c1ccc(Cl)cc1 (stereo not given) | inactive |
| CCCCCC[C@H]1C(=O)O[C@H](C)[C@H](NC(=O)c2cccc(NC=O)c2O)C(=O)O[C@@H](C)[C@@H]1OC(=O)CC(C)C | inactive |
| O=c1cccc2n1CC1CNC[C@H]2C1 | inactive |
| CC(C)[C@]12O[C@@H]1[C@@H]1O[C@]13[C@]1(O[C@H]1C[C@@H]1C4=C(CC[C@@]13C)C(=O)OC4)[C@H]2O | 0.0012 µM (active) |
| Cc1cc(SCc2sc(-c3ccc(C(F)(F)F)c(F)c3)nc2C)ccc1OCC(=O)O | inactive |
| CC(C)(C)c1cc(C=C(C#N)C#N)cc(Br)c1O | inactive |
| C[C@]12CCC(=O)C(O)=C1CC[C@@H]1[C@H]3CCC(=O)[C@@]3(C)CC[C@@H]12 | inactive |
| C#CC1(O)CCC2C3CCC4=CC(=O)CCC4(C)C3CCC21C (stereo not given) | inactive |
| CNC(=O)N1N=C(c2ccc(N)cc2)c2cc3c(cc2CC1C)OCO3 (stereo not given) | 10.5 µM (active) |
| Cc1nc(-c2ccc(-c3ccc(C(=O)N4CCc5cc6c(cc54)C4(CCN(C)CC4)CO6)cc3)c(C)c2)no1 | inactive |
| CC(=O)Nc1ccc(OC[C@](C)(O)C(=O)Nc2ccc([N+](=O)[O-])c(C(F)(F)F)c2)cc1 | inactive |
